The values below come from PubChem BioAssay (NCATS).

In assay [1] the target is Lysosomal acid glucosylceramidase (Homo sapiens) (UniProt P04062). Put plainly: Glucocerebrosidase-p2 (AID 348; in the data active means potency below about 10 µM; further: potency means the concentration at half of the fitted maximal effect). To be noted: purified GBA, blue fluorogenic substrate, 40 min. An outline of the steps: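 Compounds titrated from 0.6 nM upwards against 0.2 nM enzyme in pH 5.9 citric acid/KH2PO4, taurocholate, tween-20; blue fluorogenic substrate 80 uM, 40 min room temperature, stopped and read Ex 365/Em 440 for AC50.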

A short description of assay [2]: AP1 Signaling Pathway (AID 357). Further: on the % scale 0 is the no-effect control and ±100 the full control effect. Conditions: ME-180 AP-1-bla reporter, EGF-induced, beta-lactamase ratio, 5 h; at 7.69 µM (top of the series) unless noted. An outline of the steps: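 ME-180 cells with beta-lactamase reporter under AP-1 response element, stimulated with EC50 EGF; compounds tested in titration series, 5 h at 37 °C. CCF4 substrate added 2.5 h at room temperature; 460/530 nm emission ratio gave %activity and AC50.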

Assay [3] addresses Cytochrome P450 1A2 (Homo sapiens) (UniProt P05177). Put plainly: p450-cyp1a2 (AID 410; calls by dose curve; further: potency means the concentration at half of the fitted maximal effect;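 on activity change, negative = inhibition: -100% = full effect of reference inhibitor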). Conditions: recombinant CYP1A2, luciferin-ME demethylation, luminescence; series mostly up to 11.4 µM. The gist of the method: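 20nM CYP1A2 with 100uM Luciferin-ME (at Km) in 100mM KPO4; compound preincubated 10 min, NADPH regeneration added, 60 min at room temperature. Luciferin quantified by luminescence after detection reagent; normalized to 57 uM furafylline.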

A short description of assay [4]: NFAT Signaling Pathway (AID 444).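 Further: carbachol stimulus at about its EC50 of 1 µM final; on the % scale 0 is the no-effect control and ±100 the full control effect.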 Conditions: Jurkat NFAT-bla M1, carbachol, beta-lactamase ratio, 5 h; at 7.69 µM (top of the series) unless noted. The gist of the method: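 Jurkat cells with NFAT-driven β-lactamase reporter and co-expressed M1 receptor, stimulated with carbachol (final 1 uM, ~EC50), compound titration, 5 h at 37 °C. CCF4 loaded 1 h at RT; 460/530 nm ratio gave %activity and AC50.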

The nature of assay [5]: Stat Signaling Pathway (AID 446).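 Further: ME-180 cervical cancer cells given 40 pM IL-6 alongside compound; SIE-controlled beta-lactamase reporter measured as 460/530 nm FRET emission ratio; on the % scale 0 is the no-effect control and ±100 the full control effect.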 To be noted: ME-180 (cervical carcinoma) SIE beta-lactamase reporter, IL-6 stimulated, 5 h; at 7.69 µM (top of the series) unless noted. An outline of the steps: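 IL-6/STAT signaling read in ME-180 cells via an SIE beta-lactamase reporter. Stimulus was 40 pM IL-6 (its AC50) for 5 hrs, so both activation and inhibition register.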
Assay [6] addresses Glucocorticoid receptor (Homo sapiens) (UniProt P04150). Put plainly: GR-GFP Redistribution (AID 450;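 active means compounds whose dose series gives a full or clear partial fitted curve of increased nuclear translocation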; further: potency means the concentration at half of the fitted maximal effect). Conditions: U2OS GR-GFP nuclear translocation, laser cytometry, 2 h.
Assay [7] shares this target. As to the kind of experiment: GR-EFC Redistribution (AID 451; calls by dose curve; further: potency means the concentration at half of the fitted maximal effect). Conditions: CHO-K1 GR-EFC translocation, beta-gal luminescence, 2 h. An outline of the steps:
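CHO-K1 cells expressing nuclear EA and GR-ED fragments of b-gal; compounds titrated up to 46 uM final, 2 h at 37 C. GR nuclear translocation read as complemented b-gal luminescence after 1 h RT detection.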

Assay [8] has as its target Mitogen-activated protein kinase 10 (Mus musculus) (UniProt Q61831). Put plainly: JNK3 AlphaScreen Assay (AID 530).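 Further: kinase came from lysate of stimulated human HepG2 cells; signal reports phosphorylation of biotinylated GST-cJun 1-79 at Ser73 with 10 µM ATP; on the % scale 0 is the no-effect control and ±100 the full control effect.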 Conditions: JNK3 lysate, c-Jun phosphorylation; series mostly up to 57.1 µM. The gist of the method: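 Pre-activated (IL-1β/TNFα) JNK3 in HepG2 lysates phosphorylates biotin-GST-cJun(1-79), 10 uM ATP; anti-phospho-cJun(Ser73) AlphaScreen read at room temperature, pH 7.6 Tris buffer. Compounds pre-incubated 15 min as titrations.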

In assay [9] the target is 3',5'-cyclic-AMP phosphodiesterase 4B (Homo sapiens) (UniProt Q07343). Put plainly: qHTS Assay for Inhibitors of PDE-IV (AID 607; active means well fitted activation curve with a large enough effect in the main read-out, with a control signal flat, not every such curve was filed as active; further: % of control where 0% means no effect). Conditions: HEK293 ACTOne CNG channel cells, membrane potential fluorescence; series mostly up to 22.9 µM. The gist of the method:
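Live HEK293 cells with a modified cyclic nucleotide-gated (CNG) channel report intracellular cAMP via membrane-potential dye fluorescence (ex 535/em 590 nm). Endogenous PDE-IV was targeted. Compounds were tested at up to 22.9 uM final; RO 20-1724 100 uM served as control.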
In general terms: In qHTS, concentration-response curves come from the screen itself.

The target of assay [10] is Cytochrome P450 3A4 (Homo sapiens) (UniProt P08684). Put plainly: qHTS Assay for Activators of Cytochrome P450 3A4 (AID 885; active means well fitted curve in the direction sought with a large enough effect; an effect the other way counts as inactive or inconclusive; further: nearly all actives have a fitted effect of over 65% in size). To be noted: recombinant CYP3A4, Luciferin-PPXE luminescence, 60 min; series mostly up to 57.1 µM. The gist of the method:
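Quantitative HTS format: compounds preincubated with 20nM human CYP3A4 and Luciferin-PPXE substrate at KM, reaction started by NADPH regeneration, stopped after 60 min, luciferase luminescence read 20 min later.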

Assay [11] has as its target Cytochrome P450 2D6 (Homo sapiens) (UniProt P10635). Put plainly: qHTS Assay for Inhibitors and Substrates of Cytochrome P450 2D6 (AID 891; active means well fitted curve in the direction sought with a large enough effect; an effect the other way counts as inactive or inconclusive; further: nearly all actives have a fitted effect of over 60% in size; further: potency means the concentration at half of the fitted maximal effect). Conditions: recombinant CYP2D6, luciferin-ME EGE luminescence; series mostly up to 11.4 µM. The gist of the method:
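Human CYP2D6 (5 nM) with 30 uM Luciferin-ME EGE (at Km) in 100 mM KPO4, compound preincubated 10 min, then NADPH regeneration system for 60 min at room temperature. Luciferin read by luminescence; normalized to 1.43 uM quinidine.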

Assay [12] deals with Cytochrome P450 2C19 (Homo sapiens) (UniProt P33261). Put plainly: qHTS Assay for Inhibitors and Substrates of Cytochrome P450 2C19 (AID 899; active means well fitted curve in the direction sought with a large enough effect; an effect the other way counts as inactive or inconclusive; further: nearly all actives have a fitted effect of over 60% in size; further: potency means the concentration at half of the fitted maximal effect). Conditions: recombinant CYP2C19, luciferin-H EGE luminescence; series mostly up to 11.4 µM. The gist of the method: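 Signal comes from luciferase acting on luciferin released by CYP2C19-mediated hydroxylation of Luciferin-H EGE, 10uM (KM). Assay mix: 5nM enzyme, 50mM KPO4; 60 min at 37C with NADPH regeneration. Data normalized against 57uM ketoconazole.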

Structures are written as SMILES. A number with no mark means an inactive call. Records with an inconclusive call do not appear. The source made the active and inactive calls. Unless noted, the call rests on the fitted dose curve; in most records, active means well fitted curve in either direction with a large enough effect (not every such curve was filed as active); inconclusive means small, poorly fitted or top-dose-only effect, or another doubt; inactive means flat fitted curve, though single readings scatter.

Cytochrome P450 1A2 (Homo sapiens), sequence (P05177 whole entry, looked up): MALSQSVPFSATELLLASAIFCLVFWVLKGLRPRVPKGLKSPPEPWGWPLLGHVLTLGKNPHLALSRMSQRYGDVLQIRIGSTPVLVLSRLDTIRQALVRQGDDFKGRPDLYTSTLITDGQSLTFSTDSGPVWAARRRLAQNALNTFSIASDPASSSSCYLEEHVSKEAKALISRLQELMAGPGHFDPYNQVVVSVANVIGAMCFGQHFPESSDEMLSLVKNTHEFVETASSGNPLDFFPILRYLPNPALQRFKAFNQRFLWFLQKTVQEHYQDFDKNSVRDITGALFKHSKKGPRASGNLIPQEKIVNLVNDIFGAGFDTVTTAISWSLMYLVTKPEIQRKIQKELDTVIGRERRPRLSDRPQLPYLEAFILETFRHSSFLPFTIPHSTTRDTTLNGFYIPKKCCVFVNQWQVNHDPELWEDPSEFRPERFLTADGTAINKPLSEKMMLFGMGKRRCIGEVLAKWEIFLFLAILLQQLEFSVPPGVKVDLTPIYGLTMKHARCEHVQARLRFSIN
Lysosomal acid glucosylceramidase (Homo sapiens), sequence (P04062 whole entry, looked up): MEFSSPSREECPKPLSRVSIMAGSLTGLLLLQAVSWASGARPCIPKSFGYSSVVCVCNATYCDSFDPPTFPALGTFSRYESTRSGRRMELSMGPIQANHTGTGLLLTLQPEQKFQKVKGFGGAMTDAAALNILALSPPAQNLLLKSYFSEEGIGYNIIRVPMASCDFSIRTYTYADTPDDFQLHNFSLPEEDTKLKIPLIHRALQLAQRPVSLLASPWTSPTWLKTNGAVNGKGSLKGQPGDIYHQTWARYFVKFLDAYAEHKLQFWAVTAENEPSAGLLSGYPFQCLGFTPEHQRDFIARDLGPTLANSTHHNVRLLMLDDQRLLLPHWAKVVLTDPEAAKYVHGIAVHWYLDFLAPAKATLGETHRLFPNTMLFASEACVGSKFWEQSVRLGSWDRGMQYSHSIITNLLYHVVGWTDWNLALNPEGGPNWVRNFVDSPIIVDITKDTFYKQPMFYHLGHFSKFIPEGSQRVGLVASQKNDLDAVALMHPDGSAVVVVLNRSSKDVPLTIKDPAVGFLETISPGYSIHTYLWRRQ
Glucocorticoid receptor (Homo sapiens), sequence (P04150 whole entry, looked up): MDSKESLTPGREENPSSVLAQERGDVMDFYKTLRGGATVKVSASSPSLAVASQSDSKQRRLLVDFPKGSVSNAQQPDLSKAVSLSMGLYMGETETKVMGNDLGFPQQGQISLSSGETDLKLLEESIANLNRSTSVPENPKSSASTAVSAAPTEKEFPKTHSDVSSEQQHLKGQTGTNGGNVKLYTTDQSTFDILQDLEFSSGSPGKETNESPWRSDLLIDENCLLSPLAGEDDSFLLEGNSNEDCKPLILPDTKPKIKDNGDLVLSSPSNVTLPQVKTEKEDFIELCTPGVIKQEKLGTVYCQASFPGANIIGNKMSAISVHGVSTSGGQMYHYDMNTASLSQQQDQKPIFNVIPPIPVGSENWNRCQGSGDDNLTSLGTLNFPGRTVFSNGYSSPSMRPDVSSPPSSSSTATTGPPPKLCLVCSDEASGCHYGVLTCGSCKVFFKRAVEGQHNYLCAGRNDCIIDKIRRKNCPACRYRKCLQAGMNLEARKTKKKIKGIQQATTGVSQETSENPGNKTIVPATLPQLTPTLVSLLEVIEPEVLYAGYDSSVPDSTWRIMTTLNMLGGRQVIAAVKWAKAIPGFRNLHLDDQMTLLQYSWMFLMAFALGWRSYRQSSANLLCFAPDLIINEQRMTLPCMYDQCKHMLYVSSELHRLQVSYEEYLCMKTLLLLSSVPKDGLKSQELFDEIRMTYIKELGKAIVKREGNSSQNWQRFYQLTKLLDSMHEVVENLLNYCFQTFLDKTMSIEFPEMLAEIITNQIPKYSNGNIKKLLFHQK
3',5'-cyclic-AMP phosphodiesterase 4B (Homo sapiens), sequence (Q07343 whole entry, looked up): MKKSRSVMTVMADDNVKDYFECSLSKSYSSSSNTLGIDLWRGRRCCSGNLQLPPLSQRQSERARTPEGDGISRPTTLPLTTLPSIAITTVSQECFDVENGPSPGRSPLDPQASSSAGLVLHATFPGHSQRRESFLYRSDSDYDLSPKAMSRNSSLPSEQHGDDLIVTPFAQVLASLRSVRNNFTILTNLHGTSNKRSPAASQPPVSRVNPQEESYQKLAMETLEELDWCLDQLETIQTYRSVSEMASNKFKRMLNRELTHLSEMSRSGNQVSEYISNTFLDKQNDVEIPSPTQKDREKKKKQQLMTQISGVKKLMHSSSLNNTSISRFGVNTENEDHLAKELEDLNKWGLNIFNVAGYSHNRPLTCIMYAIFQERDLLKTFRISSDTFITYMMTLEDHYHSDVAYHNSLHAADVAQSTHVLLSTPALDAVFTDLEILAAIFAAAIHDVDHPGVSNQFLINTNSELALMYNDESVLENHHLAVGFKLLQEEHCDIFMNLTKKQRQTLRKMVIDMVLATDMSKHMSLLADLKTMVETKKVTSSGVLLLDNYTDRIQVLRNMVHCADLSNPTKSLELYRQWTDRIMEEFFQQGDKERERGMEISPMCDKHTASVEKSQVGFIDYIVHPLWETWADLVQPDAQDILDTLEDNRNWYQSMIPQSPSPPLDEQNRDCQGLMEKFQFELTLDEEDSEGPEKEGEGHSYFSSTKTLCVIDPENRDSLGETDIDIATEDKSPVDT
Cytochrome P450 2D6 (Homo sapiens), sequence (P10635 whole entry, looked up): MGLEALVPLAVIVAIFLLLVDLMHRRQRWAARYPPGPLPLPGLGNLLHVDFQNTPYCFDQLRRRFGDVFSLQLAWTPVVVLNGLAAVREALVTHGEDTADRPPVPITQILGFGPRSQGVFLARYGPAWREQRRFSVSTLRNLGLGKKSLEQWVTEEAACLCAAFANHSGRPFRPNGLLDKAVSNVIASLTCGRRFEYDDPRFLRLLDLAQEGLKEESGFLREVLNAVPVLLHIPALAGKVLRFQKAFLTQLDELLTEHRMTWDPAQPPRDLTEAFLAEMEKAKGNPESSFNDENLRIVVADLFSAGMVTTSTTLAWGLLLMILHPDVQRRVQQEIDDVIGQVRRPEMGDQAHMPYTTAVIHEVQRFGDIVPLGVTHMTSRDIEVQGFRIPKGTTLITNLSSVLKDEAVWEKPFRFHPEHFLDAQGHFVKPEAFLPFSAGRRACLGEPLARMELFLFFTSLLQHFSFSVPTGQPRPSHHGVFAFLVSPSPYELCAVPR
Cytochrome P450 3A4 (Homo sapiens), sequence (P08684 whole entry, looked up): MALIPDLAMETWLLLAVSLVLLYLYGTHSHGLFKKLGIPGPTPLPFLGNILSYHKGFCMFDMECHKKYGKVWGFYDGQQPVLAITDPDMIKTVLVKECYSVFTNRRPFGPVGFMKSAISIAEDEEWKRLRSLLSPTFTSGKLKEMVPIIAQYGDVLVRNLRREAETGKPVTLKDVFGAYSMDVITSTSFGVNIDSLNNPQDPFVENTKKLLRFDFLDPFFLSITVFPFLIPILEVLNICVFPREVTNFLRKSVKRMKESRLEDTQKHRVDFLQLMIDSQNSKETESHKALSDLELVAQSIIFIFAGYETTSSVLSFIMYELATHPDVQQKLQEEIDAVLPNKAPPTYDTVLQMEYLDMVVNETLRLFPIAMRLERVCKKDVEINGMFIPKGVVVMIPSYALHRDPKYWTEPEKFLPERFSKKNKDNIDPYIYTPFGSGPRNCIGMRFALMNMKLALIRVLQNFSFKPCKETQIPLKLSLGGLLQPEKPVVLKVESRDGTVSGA
Cytochrome P450 2C19 (Homo sapiens), sequence (P33261 whole entry, looked up): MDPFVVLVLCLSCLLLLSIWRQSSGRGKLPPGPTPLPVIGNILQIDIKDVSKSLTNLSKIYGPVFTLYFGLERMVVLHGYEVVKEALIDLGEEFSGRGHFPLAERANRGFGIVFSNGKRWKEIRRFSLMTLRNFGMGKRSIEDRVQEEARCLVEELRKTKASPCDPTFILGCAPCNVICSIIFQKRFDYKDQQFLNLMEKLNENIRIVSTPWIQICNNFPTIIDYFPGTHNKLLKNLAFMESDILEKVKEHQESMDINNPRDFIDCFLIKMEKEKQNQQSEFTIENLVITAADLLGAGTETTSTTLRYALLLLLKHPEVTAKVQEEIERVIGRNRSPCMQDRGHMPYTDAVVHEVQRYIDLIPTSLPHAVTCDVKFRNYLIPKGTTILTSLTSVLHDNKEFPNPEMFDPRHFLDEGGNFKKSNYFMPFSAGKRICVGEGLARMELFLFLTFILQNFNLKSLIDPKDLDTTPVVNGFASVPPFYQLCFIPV

As for `C[n+]1c(/C=C\c2ccc(O)c3ncccc23)[se]c2ccccc21`, the Potency in [1] is above 11.4 µM; in assay [6], above 46 µM; in [7] it was above 9.22 µM. Also, the activity change, negative = inhibition in assay [2] was -7.45%; in assay [3] it was -22.7% [at 2.29 µM]; in assay [4] it was -19%; in assay [8], -13.6% [at 11.4 µM]. Also, in assay [5], the activity, negative = inhibition is 13%. Also, the result in [9] was inactive. The activity change, positive = activation in [10] was -31.7% [at 11.4 µM].

Take `c1ccc(CCN2CCOCC2)nc1`: the results for the Potency in assay [1], in assay [6] and in assay [7] were above 11.4 µM, above 46 µM and above 9.22 µM, respectively. The activity change, negative = inhibition in assay [2] was -2.6%; in assay [3] it was -3% [at 2.29 µM]; in [4] it was 11.7%; in assay [8], 1.44% [at 11.4 µM]. The activity, negative = inhibition in [5] is 4.66%. Also, the result in assay [9] was inactive.

As to `Nc1nc(N)c(N=Nc2ccc([As](=O)(O)O)c(O)c2)c(N)n1`, the Potency is above 11.4 µM in assay [1], 6.31 µM (active) in assay [3], above 46 µM in assay [6] and above 9.22 µM in assay [7]. Moreover, the figures for the activity change, negative = inhibition in assay [2], in [4] and in assay [8] were 1.26%, -7.71% and 1.64% [at 11.4 µM], respectively. Also, in [5], the activity, negative = inhibition is -1.21%. Also, the call in assay [9] was inactive.

In the case of `COc1cc2cc(c1Cl)N(C)C(=O)C[C@H](OC(=O)C(C)C)[C@]1(C)O[C@@H]1[C@@H](C)[C@H]1C[C@](O)(NC(=O)O1)[C@@H](OC)/C=C\C=C(\C)C2`, the results for the Potency in [1] and in assay [6] were above 11.4 µM and 0.278 µM (active), respectively. In addition, the activity change, negative = inhibition was 23.1% in [2] and 2.93% [at 11.4 µM] in [8]. Besides, the Potency entry in [3], in assay [11] and in assay [12] was “inactive” throughout. For the same molecule, the activity, negative = inhibition in [5] was 6.86%. Moreover, in assay [9], the molecule was classed as inactive.

In the case of `NC(N)=NCCN=C(N)N`, the Potency in assay [1] was above 11.4 µM; in [6] it was above 46 µM; in assay [7] it was above 9.22 µM. The activity change, negative = inhibition was 1.56% in [2], -0.323% in assay [4] and 1.78% [at 11.4 µM] in assay [8]. Besides, in assay [3], the Potency result is “inactive”. Besides, the result in [9] was inactive.

Turning to `NC(=O)c1ccc(C(=O)Nc2ccc([As](=O)(O)O)cc2)cc1`, the Potency in assay [1] is above 11.4 µM; in assay [7], above 9.22 µM. Besides, the activity change, negative = inhibition was -1.92% in [2], -13.8% [at 2.29 µM] in [3], 26.9% in assay [4] and 1.99% [at 11.4 µM] in assay [8]. The activity, negative = inhibition in [5] was 5.04%. The result in assay [9] was inactive.

Regarding `CCN(CC)CCn1ncc2c(N)ncnc21`, the Potency is above 11.4 µM in assay [1] and above 46 µM in assay [6]. The activity change, negative = inhibition in assay [2] is 1.87%; in assay [4] it was 0.535%; in assay [8], -1.5% [at 11.4 µM]. In addition, the Potency entry in assay [3] is “inactive”. Also, the activity, negative = inhibition in [5] is -0.447%. For the same molecule, the outcome in assay [9] was inactive.

Take `NCCSC(c1ccccc1)c1ccccc1`: the Potency is above 11.4 µM in assay [1]; 1.58 µM (active) in [3]; above 46 µM in assay [6]; above 9.22 µM in [7]; 0.794 µM (active) in assay [11]; 1.26 µM (active) in assay [12]. Also, the activity change, negative = inhibition in assay [2] is 6.46%; in assay [8], 1.83% [at 11.4 µM]. In assay [9], the result was inactive. For the same molecule, the activity change, positive = activation in assay [10] is -39.5% [at 11.4 µM].
